TROY signal inh: blocks TROY-dependent signaling in reporter cells; inhibition, % at 10 µM; 360,000 tested, 0.98% active; Q293 LMP1-TROYcd NF-kB luciferase reporter, 4 h; AID 1347056;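 active means compounds whose plate-normalised and pattern-corrected inhibition of the luciferase reporter signal at the single screening dose is 50% or more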
HIF-2a inh: blocks HIF-2a reporter activity | 786-0 RCC cells HIF-2a reporter, luciferase luminescence, overnight | AID 624352 | inhibition, % at 18.8 µM | 360,000 tested, 0.72% active;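 active means inhibition of the luminescence signal of 40% or more relative to plate controls, in a single-dose primary screen at 18.75 µM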
CF NFkB inh: blocks PAF-induced NF-kB reporter in cystic fibrosis cells | KKLEB NF-kB-GFP reporter, GFP fluorescence overnight | inhibition, % at 5 µM | 360,000 tested, 0.86% active;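 active means at least 50% inhibition at 5 µM, scaled per plate between neutral and stimulator controls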;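 further: PAF is a Pseudomonas aeruginosa culture filtrate used as stimulus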
TWEAK Fn14 block: inhibitors of TWEAK-Fn14 interaction signaling. AID 1159606. 360,000 tested, 2% active. TWEAK-stimulated Fn14 reporter cells, luciferase luminescence, 8 h. inhibition, % at 10 µM; in the data active means inhibition above about 50%
Peg3 promoter: inhibitors of Peg3 promoter. HeLa PEG-Prom luciferase reporter, luminescence, overnight. inhibition, % at 20 µM. 360,000 tested, 1.7% active. AID 588405;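 active means inhibition of at least 50% at 20 µM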
KKLEB cytotox: CF airway cell cytotoxicity counter-screen. KKLEB CF airway cells viability, ATPlite luminescence, overnight; active compounds read low; cells stimulated with P. aeruginosa culture filtrate. activity change (cytotoxicity), % at 5 µM. 360,000 tested, 0.36% active;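 active means corrected activity change at or below -50% at 5 µM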
A number is an active result. An excerpt weighted towards active compounds, which were near 4% of everything screened.

How did Cc1[nH]n(-c2ccccc2)c(=O)c1N=Nc1ccc2c(c1)OCCO2 do in these assays?
TROY signal inh: inactive; HIF-2a inh: inactive; CF NFkB inh: inactive; TWEAK Fn14 block: inactive; Peg3 promoter: inactive; KKLEB cytotox: inactive

How did O=C(O)c1ccccc1Nc1cc(Cl)c2nonc2c1[N+](=O)[O-] do in these assays?
TROY signal inh: inactive; HIF-2a inh: inactive; CF NFkB inh: inactive; TWEAK Fn14 block: inactive; Peg3 promoter: inactive; KKLEB cytotox: inactive

How did CCOC(=O)C1=CCC(c2ccc(CC)cc2)N(S(=O)(=O)c2ccc(C)cc2)C1 (configuration not stated) do in these assays?
TROY signal inh: inactive; HIF-2a inh: inactive; CF NFkB inh: inactive; TWEAK Fn14 block: inactive; Peg3 promoter: inactive; KKLEB cytotox: inactive

What do the screens show for `Cn1nc(C(F)(F)F)c2cc(C(=O)Nc3ccc(F)c(Cl)c3)sc21`?
TROY signal inh: 61; HIF-2a inh: inactive; CF NFkB inh: inactive; TWEAK Fn14 block: inactive; Peg3 promoter: inactive; KKLEB cytotox: inactive

What do the screens show for `COc1cc(N2CCCC2)c(OC)cc1/C=C(/C#N)c1ccc(Br)cc1`?
TROY signal inh: inactive; HIF-2a inh: inactive; CF NFkB inh: inactive; TWEAK Fn14 block: inactive; Peg3 promoter: 53; KKLEB cytotox: inactive

Results for CCN(CC)CCCNC(=S)N1CCN(c2nc(-c3ccc(F)cc3)cs2)CC1 ?
TROY signal inh: inactive; HIF-2a inh: inactive; CF NFkB inh: inactive; TWEAK Fn14 block: inactive; Peg3 promoter: 71; KKLEB cytotox: inactive

How did CCOc1ccc(CN(C)CC(O)COC(c2ccc(OC)cc2)c2ccc(OC)cc2)cc1 (configuration not stated) do in these assays?
TROY signal inh: inactive; HIF-2a inh: inactive; CF NFkB inh: inactive; TWEAK Fn14 block: inactive; Peg3 promoter: 50; KKLEB cytotox: inactive

Results for COc1cc(C(=O)O/N=C2/C=C(C)C(=O)C=C2C)cc(OC)c1OC ?
TROY signal inh: inactive; HIF-2a inh: inactive; CF NFkB inh: inactive; TWEAK Fn14 block: inactive; Peg3 promoter: inactive; KKLEB cytotox: inactive

How did Cc1cc(C)c(OCC(O)CN2CCN(c3ccccn3)CC2)c(C)c1 (configuration not stated) do in these assays?
TROY signal inh: inactive; HIF-2a inh: inactive; CF NFkB inh: inactive; TWEAK Fn14 block: inactive; Peg3 promoter: inactive; KKLEB cytotox: inactive

How did O=C(Oc1c(-c2ccccc2)c(=O)n2c3c(cccc13)CC2)c1ccc(Cl)cc1 do in these assays?
TROY signal inh: 53; HIF-2a inh: inactive; CF NFkB inh: inactive; TWEAK Fn14 block: inactive; Peg3 promoter: inactive; KKLEB cytotox: inactive

Results for Cc1cc(OCC(=O)N(C)C2CCCCC2)cc(C)c1Cl ?
TROY signal inh: inactive; HIF-2a inh: inactive; CF NFkB inh: inactive; TWEAK Fn14 block: inactive; Peg3 promoter: inactive; KKLEB cytotox: inactive

Results for Clc1ccc(-c2nc3ccccc3nc2-c2ccccc2)cc1 ?
TROY signal inh: inactive; HIF-2a inh: inactive; CF NFkB inh: inactive; TWEAK Fn14 block: inactive; Peg3 promoter: inactive; KKLEB cytotox: inactive

What do the screens show for `NNC(=O)CN1CCCc2ccccc21`?
TROY signal inh: 71; HIF-2a inh: inactive; CF NFkB inh: inactive; TWEAK Fn14 block: 69; Peg3 promoter: inactive; KKLEB cytotox: inactive

Results for CCOC(=O)NC(NC(=S)Nc1ccc(OC)cc1)C(Cl)(Cl)Cl (configuration not stated) ?
TROY signal inh: inactive; HIF-2a inh: inactive; CF NFkB inh: inactive; TWEAK Fn14 block: inactive; Peg3 promoter: inactive; KKLEB cytotox: inactive

Results for O=C(Nc1cccc(S(=O)(=O)Nc2ccc(Cl)cc2)c1)c1ccc(Cl)nc1 ?
TROY signal inh: 53; HIF-2a inh: inactive; CF NFkB inh: inactive; TWEAK Fn14 block: 80; Peg3 promoter: inactive; KKLEB cytotox: inactive

How did Cc1cccc(C)c1NC(=O)CN1CCN(C(=O)CNC(=O)c2ccc(N3CCCC3=O)cc2)CC1 do in these assays?
TROY signal inh: inactive; HIF-2a inh: inactive; CF NFkB inh: inactive; TWEAK Fn14 block: inactive; Peg3 promoter: inactive; KKLEB cytotox: inactive

What do the screens show for `COc1ccc2sc3c(=O)[nH]c4ccccc4c3c2c1`?
TROY signal inh: inactive; HIF-2a inh: inactive; CF NFkB inh: 63; TWEAK Fn14 block: inactive; Peg3 promoter: inactive; KKLEB cytotox: inactive

Bioassay records: PubChem BioAssay, Sanford-Burnham Center for Chemical Genomics
